# The list is not random: actives were taken first. Their share in the collection is about 1%.
# RTF Ca sens inh: cardiac RTF calcium desensitization; AID 493244; inhibition, % at 7.15 µM; IANBD-labeled cardiac RTF, Ca2+ fluorescence; 340,000 compounds, 0.12% hits;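 active means inhibition above the mean inhibition of all tested compounds plus 3 SD, cut at about 17% in these data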;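 further: assay run at fixed EC70 calcium of 1.6 mM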
# Keap1-Nrf2 PPI: disrupts human Keap1 binding to Nrf2 peptide | Keap1 Kelch-Nrf2 peptide fluorescence polarization, 1536-well | inhibition, % at 9.4 µM | 340,000 compounds, 0.15% hits; in the data active means inhibition above about 12%;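 further: human Keap1 Kelch domain with fluorescein labeled Nrf2 9mer peptide probe; 0% = neutral control wells and 100% = peptide positive control; higher means more block of Keap1 binding to Nrf2 peptide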
# C-LANA FP: inhibitors of KSHV LANA C-terminal domain DNA binding; MBP-C-LANA/FAM-LBS DNA binding, fluorescence polarization; 340,000 compounds, 0.078% hits; inhibition, % at 9 µM; AID 504423;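 active means highest replicate inhibition at or above 60% at 9 µM, even if other replicates fall short; inactive means all replicates below 60% inhibition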;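 further: 0% = neutral control wells and 100% = 4 µM acridine orange control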
# LANA-H2B inh: blocks KSHV LANA binding to histone H2A/H2B; inhibition, % (concentration not given with the values); cell-free LANA-H2A/H2B peptide, fluorescence polarization; Q9QR71; 320,000 compounds, 0.6% hits; in the data active means inhibition mostly above about 10%, no sharp cut-off; inactive means mostly below about 6.7%
# Target sequence (Q9QR71 whole entry, looked up): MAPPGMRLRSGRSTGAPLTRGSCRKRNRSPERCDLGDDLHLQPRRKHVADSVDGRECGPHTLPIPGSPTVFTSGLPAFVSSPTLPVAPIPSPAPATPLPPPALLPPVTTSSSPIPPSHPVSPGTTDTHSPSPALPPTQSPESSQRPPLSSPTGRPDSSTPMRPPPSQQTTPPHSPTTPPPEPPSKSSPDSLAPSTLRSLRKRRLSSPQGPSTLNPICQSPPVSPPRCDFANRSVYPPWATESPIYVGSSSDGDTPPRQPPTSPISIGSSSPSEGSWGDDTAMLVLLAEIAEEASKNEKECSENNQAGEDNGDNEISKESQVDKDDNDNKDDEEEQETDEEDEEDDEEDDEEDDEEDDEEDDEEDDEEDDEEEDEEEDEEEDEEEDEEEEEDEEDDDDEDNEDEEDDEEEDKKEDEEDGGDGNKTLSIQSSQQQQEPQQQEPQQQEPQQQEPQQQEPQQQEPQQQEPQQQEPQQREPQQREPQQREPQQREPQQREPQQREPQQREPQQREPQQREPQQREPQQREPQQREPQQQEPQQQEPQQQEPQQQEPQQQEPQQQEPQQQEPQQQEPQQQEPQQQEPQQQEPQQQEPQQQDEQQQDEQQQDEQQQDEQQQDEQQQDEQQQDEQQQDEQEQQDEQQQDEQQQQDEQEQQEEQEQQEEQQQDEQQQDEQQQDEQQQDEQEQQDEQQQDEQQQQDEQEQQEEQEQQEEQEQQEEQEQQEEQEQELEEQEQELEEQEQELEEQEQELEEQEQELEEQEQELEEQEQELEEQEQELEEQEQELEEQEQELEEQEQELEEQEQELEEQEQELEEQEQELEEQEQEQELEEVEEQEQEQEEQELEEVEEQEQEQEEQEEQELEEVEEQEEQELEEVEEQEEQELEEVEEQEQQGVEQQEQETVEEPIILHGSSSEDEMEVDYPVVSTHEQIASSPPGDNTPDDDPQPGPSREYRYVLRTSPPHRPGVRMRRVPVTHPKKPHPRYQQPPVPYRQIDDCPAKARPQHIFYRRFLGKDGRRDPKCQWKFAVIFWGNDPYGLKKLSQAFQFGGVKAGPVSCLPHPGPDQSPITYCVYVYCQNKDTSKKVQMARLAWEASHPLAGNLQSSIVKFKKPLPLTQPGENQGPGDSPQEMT
# cardiac RTF act: cardiac RTF calcium sensitization; P19429+P45379; 340,000 compounds, 0.24% hits; IANBD-labeled TnC RTF fluorescence at EC20 calcium; 0% EC20 calcium, 100% full calcium; activation, % at 7.2 µM;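 active means activation above the mean over all tested compounds plus 3 SD, cut at about 30% in these data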;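 further: rise in fluorescence read as greater calcium sensitivity of cardiac thin filaments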
# The depositor's hits bear a star; x = no result given; + = active, no number.
SMILES,RTF Ca sens inh,Keap1-Nrf2 PPI,C-LANA FP,LANA-H2B inh,cardiac RTF act
Brc1cccc(CNCC2CCCO2)c1 (stereo not given),-6.7,3.1,-0.2,-3.9,0.9
COc1ccc(/C(C)=N/Nc2nc3ccccc3n3cnnc23)cc1OC,x,x,x,-1.4,x
Cc1ccc(C)c(/C=C(\C(=O)O)c2ccc(S(=O)(=O)N3CCCCC3)s2)c1,-10.4,-8.2,-0.7,2.2,-2.0
O=C(COc1ccccc1)NCC(=O)N/N=C/c1cccs1,-3.8,-5.6,-2.5,55.4*,4.6
CCOc1ccc(NC(=O)CN(C)C(=O)C2CC(=O)N(c3cccc(SC)c3)C2)cc1OCC (stereo not given),-6.6,-2.4,-0.3,x,-4.4
COc1cccc(CNC(=O)CC(NC(C)=O)c2ccccc2)c1 (stereo not given),2.6,-0.9,-0.4,-0.2,1.8
CC(C)NC(=S)NC1(C)CCS(=O)(=O)C1 (stereo not given),-16.2,-5.2,-2.6,-3.9,-3.2
COC(=O)[C@@H]1C[C@@]2(O)[C@H](O)[C@H](O)[C@H](O)C[C@H]2N1C/C=C/c1ccccc1,0.6,-6.0,-0.8,-0.6,18.1
CCOc1ccc(NC(=O)CCN2C(=O)CSc3ccccc32)cc1,-5.2,-8.0,-1.0,-360.6,-3.4
O=C(NCc1cccc(F)c1)c1cccc2c1C(=O)c1ccc(N3CCC(Cc4ccccc4)CC3)cc1S2(=O)=O,-220.8,6.4,16.6,3.8,177.8*
CC(=O)Nc1ccc(S(=O)(=O)N(C)CC(=O)NC2CCCCCCC2)cc1,-3.9,2.5,-3.3,-1.3,-11.2
CC(Oc1ccc(C#N)cc1)C(=O)N1CC=C(c2ccccc2)CC1 (stereo not given),3.4,-4.9,1.7,0.8,-3.7
COC(=O)c1cc(OC)nc(OC)c1,-2.9,-0.8,0.8,25.0*,-2.6
O=C(N/N=C/C=C\c1cccc([N+](=O)[O-])c1)c1ccccn1,-5.9,0.3,2.4,61.1*,2.6
CC(=O)Nc1cc2c3c(cccc3c1)-c1ccccc1-2,-1.9,-3.0,1.8,x,-2.1
CC(C)[C@H](NC(=O)c1ccc(Cl)cc1Cl)C(=O)NNc1cccc(C(=O)O)c1,-6.7,0.2,-1.6,14.5*,2.8
NC(=S)Nc1ncc(C(F)(F)F)cc1Cl,7.3,0.3,0.1,127.5*,-4.0
O=C(CN1C(=O)C2CCCN2C(=O)c2ccccc21)Nc1ccccc1-n1cccc1 (stereo not given),x,x,x,30.0*,x
Cc1ccc(NC(=O)c2cccc(NC3=NC4CS(=O)(=O)CC4S3)c2)cc1C (stereo not given),-4.9,1.8,-1.0,24.3*,9.9
Cc1ccc(S(=O)(=O)N[C@@H](C)C(=O)N2CCC(C(=O)N3CCC[C@H]3C(=O)O)CC2)cc1,-5.3,-1.8,0.7,7.6*,-1.7
CCOc1ccc(CCNC(=O)COC(=O)c2nn(C)c(=O)c3ccccc23)cc1OCC,-7.9,-0.1,1.0,12.2*,-0.9
CC(C)N1CC=C2C(C#N)=C(N)C(C#N)(C#N)[C@H](c3ccoc3)[C@H]2C1,x,x,x,18.6,x
CCn1c(=O)c(C(=O)NNC(=O)c2ccccc2Br)c(O)c2ccccc21,-10.0,-4.4,-1.2,26.6*,1.9
O=C(CN1CCN(S(=O)(=O)N2CCCCC2)CC1)Nc1ccc(Cl)c(Cl)c1,-1.1,-2.6,-0.8,44.9*,-4.7
O=C(NNC(=O)c1ccco1)c1ccc(NS(=O)(=O)c2cccs2)cc1,-14.6,-0.3,0.0,-0.3,-1.1
SMILES,RTF Ca sens inh,Keap1-Nrf2 PPI,C-LANA FP,LANA-H2B inh,cardiac RTF act
Cc1ccc(Cl)cc1N1CCN(C(=O)C2CCN(S(=O)(=O)c3cnc[nH]3)CC2)CC1,-5.6,-5.8,1.5,1.9,7.0
COc1ccc(C2C(C(=O)N3CCCC3)c3cc(OC)c(OC)cc3C(=O)N2C)cc1OC (stereo not given),-12.3,-1.1,0.3,2.5,14.2
COc1ccc(-c2nnc(SC(C)C(=O)NCc3ccc4c(c3)OCO4)n2Cc2ccco2)cc1 (stereo not given),-13.5,-10.2,1.3,5.6,-0.8
O=C(CCNC(=O)N1CC(=O)Nc2ccccc21)NCc1cccc(Cl)c1,-0.9,-1.1,-0.6,-5.6,1.0
CN(CC(=O)Nc1ccc(N2CCOCC2)cc1)C(=O)CSc1ccc(Br)cc1,2.0,-3.0,x,-1.4,-6.5
CCCCCCc1cc2cc(-c3nnc(-c4cc(OC)c(OC)c(OC)c4)o3)c(=O)oc2cc1O,x,x,x,-6.9,x
Cc1ccc(NC(=O)Cn2nnc3ccccc3c2=O)cc1,-11.2,4.6,1.5,2.3,-1.7
Cc1ccc(NC(=S)N2CCCC(CO)C2)c(C)c1 (stereo not given),-4.7,-5.1,0.0,29.5*,4.5
CC1CCCC(C)N1C(=O)COC(=O)C12CC3CC(CC(Cl)(C3)C1)C2 (stereo not given),-7.3,3.0,-0.5,17.1*,7.5
Cc1cc(NC(=O)C2CCN(S(=O)(=O)c3cnc[nH]3)CC2)ccc1Br,-6.2,-12.9,-1.8,2.4,0.6
COC(=O)C1CCCN1C(=O)COc1ccc(Cl)cc1Br (stereo not given),-3.2,-0.1,-0.3,-3.1,1.1
Cc1nc(Sc2ccccc2)c(C#N)cc1-c1ccccc1,-0.6,-0.8,-0.2,129.8*,2.8
CC1(OC(=O)C2CCCC2)C(=O)C=C2C=C(c3ccsc3)OC=C2C1=O (stereo not given),-12.5,-2.3,77.7*,0.1,-4.9
CC(=O)Nc1cccc(C2=CC(c3ccco3)n3ncnc3N2)c1 (stereo not given),x,x,x,29.7*,x
O=C(NCc1cccs1)c1cnc2ccccn2c1=O,-5.6,-3.8,-1.6,9.8*,1.4
CN(CCCC(=O)O)c1ccc(N=Nc2ccc([N+](=O)[O-])cc2)cc1,1.6,0.4,1.2,2.3,-12.1
CC(C)N(Cc1nccn1C)C(=O)CC1C(=O)NCCN1Cc1ccccc1C(F)(F)F (stereo not given),-3.0,1.2,3.0,13.3*,-3.3
O=C1CC(C(=O)Nc2ccccc2)S/C(=N\NC(=O)c2ccccc2Cl)N1 (stereo not given),-7.7,2.8,2.1,-1.0,3.2
COC(=O)CSc1nnc(CCc2ccccc2)n1C,-6.5,-5.9,0.0,11.3*,-0.6
COCCNC(=O)C(=O)NCC1OCCN1C(=O)c1ccc(Cl)cc1 (stereo not given),-12.1,3.6,0.6,-2.1,2.9
Cc1ccc(Nc2nc(N3CCOCC3)nc(N3CCOCC3)n2)cc1,1.0,-2.8,1.7,-2.4,1.1
O=C(Nc1ccc(F)cc1)C1COc2ccccc2O1 (stereo not given),2.8,5.2,0.8,-3.5,11.7
O=C(N/N=C/C=C/c1ccccc1)c1ccccn1,3.8,-0.2,0.0,-0.7,-4.2
O=C(CCN1C(=O)CSc2ccccc21)Nc1ccc(OC(F)(F)F)cc1,-5.5,-1.2,-0.3,+,-1.0
COC(=O)c1ccc(N/C=C/C(=O)c2ccccc2)cc1,-7.0,-2.4,0.6,7.0,4.9
